Results reported in paper PMC4552634, “A New Set of Chemical Starting Points with Plasmodium falciparum Transmission-Blocking Potential for Antimalarial Drug Discovery” (PLoS ONE, 2015).
The whole screen tested about 13,000 compounds, of which about 3,200 (25%) showed an effect of 50% or more. Some of the results follow.

system: P. falciparum stage V gametocytes; parameters: BacTiter-Glo ATP luminescence viability of purified stage V gametocytes in 384-well plates, per cent inhibition versus DMSO; conditions: 48 h, 5 µM; inhibitor

SMILES	% Inhibition [%]
COc1ccc(-c2cccc(NC(=O)c3ccc(Cl)cc3)c2)cc1CN(C)CCN(C)C [TCMDC-132605]	-10.06
COc1ccc2nccc([C@@H](O)CN3CCC(NCc4nc5c(F)cc(F)cc5[nH]4)CC3)c2c1 [TCMDC-140664]	-52.05
CCOC(=O)c1c(NC(=O)c2ccccc2)sc2c(O)c(CNC3CCCCC3)ccc12 [TCMDC-124070]	25.8
O=C(Nc1ccc(Cl)c(Cl)c1)N[C@H]1CCN(CCCCCNC(=O)C2CC2c2ccc(Cl)c(Cl)c2)C1 (stereo partly drawn) [TCMDC-136266]	-8.426
Oc1ccc(-c2nc3c(N4CCN(Cc5ccccc5)CC4)cccc3n2C2CCNCC2)cc1 [TCMDC-132125]	4.567
O=C(Nc1ccc(OC2CCN(Cc3ccc(F)cc3)CC2)c(Cl)c1)c1ccccc1 [TCMDC-133751]	2.198
CC(=O)Nc1ccc(C(=O)Nc2cccc(-c3ccc(-c4nc5cc(F)ccc5[nH]4)s3)c2)cn1 [TCMDC-136833]	-51.51
O=C(NCc1ccccc1)Nc1cccc(-c2cccc(-c3nc4ccc(C(F)(F)F)cc4[nH]3)c2)c1 [TCMDC-133161]	-23.46
COc1ccc2nccc([C@@H](O)CN3CCC(NC(=O)/C=C/c4cccc(NC(C)=O)c4)CC3)c2c1 [TCMDC-141029]	-15.14
CCCNCc1ccc(-c2ccc(CN(CCOC)C(=O)c3ccco3)cc2)nc1 [TCMDC-141535]	89.84
Cc1[nH]c(C)c(-c2ccc(Br)cc2)c(=O)c1Cl [TCMDC-135043]	62.53
COc1ccc2nccc([C@@H](O)CN3CCC(NC(=O)c4cccc(-c5cc(C)no5)c4)CC3)c2c1 [TCMDC-141133]	-80.32
N#Cc1cc(C(=O)c2cc(Br)ccc2O)cn(-c2cc(Cl)cc(Cl)c2)c1=O [TCMDC-125187]	-21.05
CC(C)c1ccc(CN2CCC(NC(=O)c3ccc(-c4cccc(F)c4)s3)CC2)cc1 [TCMDC-134346]	-27.58
C=CCN1C(=O)C(=Cc2cc(Br)ccc2O)SC1=Nc1ccccc1 [TCMDC-124119]	53.26
COc1cc(C=CC(=O)N2CCC(CCN3CCC(c4c[nH]c5ccccc45)CC3)CC2)cc(OC)c1 [TCMDC-139938]	103.2
COc1ccccc1CCNc1nc(C)cc(N[C@@H](CC(C)C)C(=O)NCCc2ccccc2)n1 [TCMDC-134807]	30.27
Oc1cccc(Nc2ccnc3cc(-c4ccncc4)ccc23)c1 [TCMDC-138292]	8.476
CC(=O)N1N=C(c2[nH]c3ccc(Br)cc3c2C)OC1c1ccccc1 (stereo not drawn) [TCMDC-124752]	9.307
O=C(NC1CCN(c2ccnc3cc(Cl)ccc23)C1)c1ccc(F)cc1F (stereo not drawn) [TCMDC-133659]	10.53
O=C(/C=C/c1ccc(Cl)c(Cl)c1)N1CCC(CCN2CCC(c3c[nH]c4ccccc34)CC2)CC1 [TCMDC-139620]	8.374
CCn1c2ccccc2c2cc(Cc3cnc(N)nc3N)ccc21 [TCMDC-131929]	0.5194

SMILES	% Inhibition [%]
CCNc1cc(C(=O)N[C@@H](Cc2ccccc2)[C@H](O)CN[C@@H](C)c2cccc(OC)c2)cc(N2CCCC2=O)c1 [TCMDC-138824]	-0.5109
Cc1[nH]cc(Br)c(=O)c1-c1ccc(Oc2ccccc2)cc1 [TCMDC-136196]	35.13
N#Cc1cccc(C(=O)Nc2cccc(-c3ccc(CN4CCCC4)cc3)c2)c1 [TCMDC-132650]	24.3
N#Cc1ccc(-c2ccc(C(=O)NCCCCN3CCC(c4ccc5c(c4OCC(N)=O)CCCC5)CC3)cc2)cc1 [TCMDC-138803]	73.12
CN(C)CCNC(=O)NC1CN(c2ncnc3cc(-c4ccccc4)sc23)C1 [TCMDC-134388]	-2.865
CCCc1cccc(OC)c1OCCCON1C(N)=NC(N)=NC1(C)C [TCMDC-131338]	-11.7
CC(C)C[C@H](NC(=O)c1ccc(OCCN2CCOCC2)cc1)C(=O)N[C@H](/C=N/NC(=O)c1ccccc1)CCc1ccccc1 [TCMDC-135817]	2.96
C=C[C@H]1CN2CC[C@@H]1C[C@H]2[C@H](O)c1cc(-c2ccc(F)cc2)nc2ccc(OC)cc12 [TCMDC-141374]	31.93
O=C(NC1CCC(CCN2Cc3cccc(F)c3C2)CC1)c1cccc(-c2cccnc2)c1 (stereo not drawn) [TCMDC-139623]	-21.05
Cc1cccc2nc(-c3ccc(-c4cccc(CNCCc5ccncc5)c4)s3)[nH]c12.O=C(O)C(F)(F)F [TCMDC-132853]	-22.63
COC(=O)c1cccc(NC(=O)NC2CCN(c3ccnc(Nc4cc(OC)c(OC)c(OC)c4)n3)C2)c1 (stereo not drawn) [TCMDC-133630]	-28.99
CC1CN(CCCn2c3ccccc3c3ccc(C(=O)CCCN(C)C)cc32)CC(C)N1 (stereo not drawn) [TCMDC-137742]	88.42
COc1ccc(OC)c(CNCC(O)c2cc(C(F)(F)F)cc(C(F)(F)F)c2)c1 (stereo not drawn) [TCMDC-140306]	38.32
CCN1CCN(Cc2ccc(-c3ccc(NS(=O)(=O)c4cccc5cccnc45)cc3)cc2)CC1 [TCMDC-136479]	-5.672
CC(O)C1CCCCN1C(=O)c1cccc(-c2cccc(-c3nc4cc(C(F)(F)F)ccc4[nH]3)c2)c1 (stereo not drawn) [TCMDC-132335]	13.24
COc1cc(Cc2cnc(N)nc2N)cc(OCCCCNS(=O)(=O)C(F)(F)F)c1OC [TCMDC-137348]	8.081
CCc1ccc(CN2CCC(CNC(=O)c3cc(-c4cccc(C(F)(F)F)c4)cs3)C2)cc1 (stereo not drawn) [TCMDC-134430]	102.1
N#Cc1cccc(C(=O)Nc2ccc(-c3cccc(CN4CCCC4)c3)cc2)c1 [TCMDC-132674]	97.51
CCCN(CCCCCCN(CCC)CCc1ccc(O)c(O)c1)CCc1ccc(O)cc1 [TCMDC-131259]	-3.325
CC(C)C(=O)n1ncc2c3c(N)nc(N)nc3ccc21 [TCMDC-137841]	-14.38
Cc1cc(F)ccc1Oc1nc(Nc2ccc(N3CCOCC3)c(F)c2)nc2c1S(=O)(=O)CCC2 [TCMDC-135096]	20
CCCCCCOc1ccc(N2C(N)=NC(N)=NC2(C)C)cc1 [TCMDC-137369]	25.73

SMILES	% Inhibition [%]
O=C(Nc1ccc(OC2CCN(Cc3ccsc3)C2)c(Cl)c1)c1ccc2ncccc2c1 (stereo not drawn) [TCMDC-133951]	-25.76
COc1ccc2nccc([C@@H](O)CN3CCC(NC(=O)C(c4cc5ccccc5o4)N4CCN(Cc5ccccc5)CC4)CC3)c2c1 (stereo partly drawn) [TCMDC-140988]	30.33
CON(C)C(=O)[C@@H](CCCCNC(=O)OCc1ccccc1)NC(=O)OC(C)(C)C [TCMDC-132004]	-2.99
O=C(NC1CCN(CCN2CCc3ccccc3CC2)CC1)c1ccc(-c2ccc(C(F)(F)F)cc2)cc1 [TCMDC-138831]	-7.885
Cc1ccc(NC(=O)c2ccc(Cl)cc2)cc1-c1ccc(C(=O)Nc2ccncc2)cc1 [TCMDC-133698]	-1.939
Cc1cc(CN2CCCC(OC(c3ccc(F)cc3)c3ccc(F)cc3)C2)ccc1O (stereo not drawn) [TCMDC-136168]	43.13
Cc1ccc(CNC(=O)[C@H](CCCN)Nc2nc(NCC3CCCCC3)ncc2C)cc1 [TCMDC-134754]	82.69
N#Cc1ccc(N[C@@H](CC2CCCCC2)C(=O)NCc2cc(F)c(F)cc2F)c2ccccc12 [TCMDC-136630]	-9.58
CN1C(C)(C)CC(NC(=O)c2ccc(-c3nc4cc(Cl)c(Cl)cc4[nH]3)cc2)CC1(C)C [TCMDC-139250]	28.21
Cc1ccc(Nc2nc(C)cc(NC3CC3)n2)cc1 [TCMDC-133469]	5.355
CS(=O)(=O)c1ccc(-n2nc(C(F)(F)F)cc2-c2ccc(C=NOCC(=O)O)o2)cc1 [TCMDC-132015]	-3.43
Cc1ccc(C(=O)Nc2ccc(F)cc2)cc1-c1nc(NC2CC(C)(C)NC(C)(C)C2)nc2c1ccc(=O)n2-c1c(F)cccc1F [TCMDC-135391]	95.1
CCCCCCNC[C@@H](O)[C@H](Cc1ccccc1)NC(=O)c1cc(NCC)cc(N2CCCCS2(=O)=O)c1 [TCMDC-135218]	27.85
COc1ccc(NC(=O)Nc2ccc(-c3cccc(-c4nc5ccccc5[nH]4)c3)cc2)cc1 [TCMDC-133250]	-9.476
Fc1ccc2[nH]cc(CCNCc3ccc(-c4cccc(-c5nc6ccccc6[nH]5)c4)cc3)c2c1.O=C(O)C(F)(F)F [TCMDC-132573]	88.58
O=C(NC1CCCC1)c1ccc(N2CCC(NCc3cccc(C(F)(F)F)c3)CC2)cc1 [TCMDC-124644]	-9.577
Cc1cc(N2CCCC2)nc(Nc2ccc(NC(=O)C3CCCC3)cc2)n1 [TCMDC-124964]	-12.42
COC(=O)c1cccc(CNCc2ccc(-c3ccc(-c4nc5cccc(C)c5[nH]4)cc3)cc2)c1.O=C(O)C(F)(F)F [TCMDC-132957]	77.27
CC(C)c1ccc(C=CC(=O)NC2CCC(CN3CCC(c4c[nH]c5ccccc45)CC3)CC2)cc1 (stereo not drawn) [TCMDC-139936]	103.3
CCCCOc1cc(C)nc2ccc(NC(=O)COCC(=O)Nc3ccc4nc(C)cc(OCCCC)c4c3)cc12 [TCMDC-140149]	-34.05
CO/C(=C\C=C\c1cc2cc(Cl)c(Cl)cc2[nH]1)C(=O)NC1CC(C)N(C)C(C)C1 (stereo not drawn) [TCMDC-139085]	-67.29
CC(C)N1CCN(C(CN2CCN(CCCOc3ccc(-c4ccccc4)cc3)CC2)c2ccc(F)cc2)CC1 (stereo not drawn) [TCMDC-135497]	69.79
